Assay in all cases: DAPPL (digital affinity profiling via proximity ligation, sequencing); 10 mM Tris-HCl pH 7.5, 50 mM NaCl, 1 mM DTT, 4% glycerol, room temperature, 30 min; GST-TFs on glutathione beads, 16-mer random dsDNA library, 0.1% formaldehyde crosslink after washing; high values mean tight binding
One test addresses T1, FEV (Homo sapiens, UniProt Q99581 1-238).
T1 sequence: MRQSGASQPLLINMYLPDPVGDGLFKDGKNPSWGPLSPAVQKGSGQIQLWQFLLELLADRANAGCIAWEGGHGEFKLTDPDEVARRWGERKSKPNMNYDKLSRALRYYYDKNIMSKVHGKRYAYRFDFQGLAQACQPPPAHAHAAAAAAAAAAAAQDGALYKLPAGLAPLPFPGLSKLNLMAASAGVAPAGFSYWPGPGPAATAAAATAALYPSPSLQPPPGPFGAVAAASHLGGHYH
Particulars: protein: recombinant; tags: N-terminal GST; dsDNA, one strand shown. A digest of the protocol:
(§1)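 Binding signal is each hexamer's read frequency for a factor divided by its frequency in the tag-only sample. The factors were GST-fused human transcription factors from yeast, captured on glutathione beads, DNA-barcoded and pooled with that sample. Pools were incubated with 200 nmole of a random double-stranded 16-mer DNA library in Tris/NaCl/DTT/glycerol buffer at room temperature for 30 min, then washed, crosslinked with 0.1% formaldehyde, proximity-ligated with BsaI/T4 ligase (1 h, 37 °C), PCR-amplified and sequenced on an Illumina NextSeq500.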

A further test concerns the target ETV5 (Homo sapiens, UniProt P41161 1-510). Particulars: protein: recombinant; tags: N-terminal GST; dsDNA, one strand shown. A digest of the protocol: as §1
In a further test the target is HSF1 (Homo sapiens, UniProt Q00613 1-529). Particulars: protein: recombinant; tags: N-terminal GST; chain copies: 3; dsDNA, one strand shown. A digest of the protocol:
as §1

The target of another test is T2, SPIC (Homo sapiens, UniProt Q8N5J4 1-248).
T2 sequence: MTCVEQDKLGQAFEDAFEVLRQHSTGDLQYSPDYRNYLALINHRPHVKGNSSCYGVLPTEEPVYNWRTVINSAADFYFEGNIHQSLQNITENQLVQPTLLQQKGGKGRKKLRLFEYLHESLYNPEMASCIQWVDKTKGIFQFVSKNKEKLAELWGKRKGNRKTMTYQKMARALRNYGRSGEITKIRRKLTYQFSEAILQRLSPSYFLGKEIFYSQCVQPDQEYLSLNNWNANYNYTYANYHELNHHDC
Particulars: protein: recombinant; tags: N-terminal GST; dsDNA, one strand shown. A digest of the protocol:
as §1

The target in another test is ELF4 (Homo sapiens, UniProt Q99607 1-663). Particulars: protein: recombinant; tags: N-terminal GST; dsDNA, one strand shown. A digest of the protocol:
as §1

Another test addresses T3, ELK4 (Homo sapiens, UniProt P28324-2 1-405).
T3 sequence: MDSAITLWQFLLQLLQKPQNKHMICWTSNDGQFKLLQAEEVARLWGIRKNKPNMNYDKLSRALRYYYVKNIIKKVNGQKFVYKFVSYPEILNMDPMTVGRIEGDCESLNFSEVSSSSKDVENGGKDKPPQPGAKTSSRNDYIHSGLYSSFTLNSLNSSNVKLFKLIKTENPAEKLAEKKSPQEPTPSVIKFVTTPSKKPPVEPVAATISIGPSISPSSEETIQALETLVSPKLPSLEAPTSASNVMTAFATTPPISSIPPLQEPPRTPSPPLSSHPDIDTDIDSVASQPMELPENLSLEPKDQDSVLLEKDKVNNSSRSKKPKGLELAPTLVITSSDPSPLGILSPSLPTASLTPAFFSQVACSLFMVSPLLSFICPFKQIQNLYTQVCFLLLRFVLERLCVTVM
Particulars: protein: recombinant; tags: N-terminal GST; dsDNA, one strand shown. A digest of the protocol:
as §1

The next test has as its target T4, ETV2 (Homo sapiens, UniProt O00321 1-342).
T4 sequence: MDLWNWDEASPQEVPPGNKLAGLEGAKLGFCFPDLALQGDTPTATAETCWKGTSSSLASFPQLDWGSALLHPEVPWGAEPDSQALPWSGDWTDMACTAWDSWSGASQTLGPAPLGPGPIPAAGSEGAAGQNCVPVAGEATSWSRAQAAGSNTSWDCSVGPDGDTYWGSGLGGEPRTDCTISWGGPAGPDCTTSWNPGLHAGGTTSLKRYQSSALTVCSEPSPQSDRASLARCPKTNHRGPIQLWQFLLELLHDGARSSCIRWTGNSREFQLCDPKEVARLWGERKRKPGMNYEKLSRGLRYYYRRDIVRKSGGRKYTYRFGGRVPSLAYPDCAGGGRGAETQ
Particulars: protein: recombinant; tags: N-terminal GST; dsDNA, one strand shown. A digest of the protocol: as §1

The next test concerns the target T5, ELF3 (Homo sapiens, UniProt P78545 1-371).
T5 sequence: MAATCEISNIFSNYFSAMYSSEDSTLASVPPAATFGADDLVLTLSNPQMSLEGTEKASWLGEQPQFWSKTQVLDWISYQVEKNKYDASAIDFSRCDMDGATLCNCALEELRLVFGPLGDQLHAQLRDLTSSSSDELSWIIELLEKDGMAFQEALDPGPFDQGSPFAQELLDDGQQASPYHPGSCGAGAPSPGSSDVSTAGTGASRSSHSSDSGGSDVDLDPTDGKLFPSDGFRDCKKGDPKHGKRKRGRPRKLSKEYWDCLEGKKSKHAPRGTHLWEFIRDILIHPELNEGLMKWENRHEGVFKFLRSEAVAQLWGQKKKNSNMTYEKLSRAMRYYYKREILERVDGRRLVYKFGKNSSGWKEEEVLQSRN
Particulars: protein: recombinant; tags: N-terminal GST; dsDNA, one strand shown. A digest of the protocol: as §1

For another test, the target named is CRX (Homo sapiens, UniProt O43186 1-299). Particulars: protein: recombinant; tags: N-terminal GST; dsDNA, one strand shown. A digest of the protocol: as §1
The next test deals with ETV1 (Homo sapiens, UniProt P50549 1-477). Particulars: protein: recombinant; tags: N-terminal GST; dsDNA, one strand shown. A digest of the protocol:
as §1

The next test deals with T6, ERF (Homo sapiens, UniProt P50548 1-548).
T6 sequence: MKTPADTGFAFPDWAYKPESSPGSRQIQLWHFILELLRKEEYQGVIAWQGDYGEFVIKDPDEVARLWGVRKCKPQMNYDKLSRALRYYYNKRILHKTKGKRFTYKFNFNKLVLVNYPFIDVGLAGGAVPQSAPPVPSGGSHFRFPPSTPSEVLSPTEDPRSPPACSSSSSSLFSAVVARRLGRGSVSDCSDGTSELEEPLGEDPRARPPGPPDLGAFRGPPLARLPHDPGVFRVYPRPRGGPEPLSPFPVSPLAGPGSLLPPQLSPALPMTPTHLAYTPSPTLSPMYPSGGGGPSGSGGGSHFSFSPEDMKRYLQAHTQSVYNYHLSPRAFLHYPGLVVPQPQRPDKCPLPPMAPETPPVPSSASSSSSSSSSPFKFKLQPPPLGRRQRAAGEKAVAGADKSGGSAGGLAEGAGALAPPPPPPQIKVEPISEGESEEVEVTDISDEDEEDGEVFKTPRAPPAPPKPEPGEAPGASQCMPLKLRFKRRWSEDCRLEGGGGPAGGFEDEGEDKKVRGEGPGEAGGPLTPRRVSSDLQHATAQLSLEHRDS
Particulars: protein: recombinant; tags: N-terminal GST; dsDNA, one strand shown. A digest of the protocol: as §1

Another test addresses T7, ETV3L (Homo sapiens, UniProt Q6ZN32 1-361).
T7 sequence: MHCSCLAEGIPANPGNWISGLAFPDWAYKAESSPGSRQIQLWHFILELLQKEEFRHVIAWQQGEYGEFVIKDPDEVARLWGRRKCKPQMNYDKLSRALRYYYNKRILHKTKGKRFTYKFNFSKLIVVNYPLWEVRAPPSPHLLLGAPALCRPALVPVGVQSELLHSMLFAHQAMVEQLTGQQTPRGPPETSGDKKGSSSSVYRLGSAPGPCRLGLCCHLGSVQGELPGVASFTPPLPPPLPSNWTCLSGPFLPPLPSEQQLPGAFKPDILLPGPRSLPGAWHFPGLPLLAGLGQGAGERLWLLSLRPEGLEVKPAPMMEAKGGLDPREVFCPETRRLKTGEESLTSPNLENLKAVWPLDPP
Particulars: protein: recombinant; tags: N-terminal GST; dsDNA, one strand shown. A digest of the protocol:
as §1

In a further test the target is T8, ETS2 (Homo sapiens, UniProt P15036 1-469).
T8 sequence: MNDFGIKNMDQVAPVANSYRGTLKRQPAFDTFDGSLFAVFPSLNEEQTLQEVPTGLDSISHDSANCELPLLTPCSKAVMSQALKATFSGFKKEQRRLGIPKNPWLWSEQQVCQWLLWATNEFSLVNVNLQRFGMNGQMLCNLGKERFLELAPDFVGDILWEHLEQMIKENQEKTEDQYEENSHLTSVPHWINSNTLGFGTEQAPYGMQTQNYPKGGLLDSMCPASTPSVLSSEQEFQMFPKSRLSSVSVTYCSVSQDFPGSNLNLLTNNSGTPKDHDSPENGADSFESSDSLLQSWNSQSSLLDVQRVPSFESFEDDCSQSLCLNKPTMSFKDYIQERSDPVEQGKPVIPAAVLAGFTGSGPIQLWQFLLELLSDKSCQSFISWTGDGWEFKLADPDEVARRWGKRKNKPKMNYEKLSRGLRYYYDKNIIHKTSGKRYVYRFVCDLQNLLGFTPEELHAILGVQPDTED
Particulars: protein: recombinant; tags: N-terminal GST; dsDNA, one strand shown. A digest of the protocol: as §1

Another test addresses T9, SPDEF (Homo sapiens, UniProt O95238 1-335).
T9 sequence: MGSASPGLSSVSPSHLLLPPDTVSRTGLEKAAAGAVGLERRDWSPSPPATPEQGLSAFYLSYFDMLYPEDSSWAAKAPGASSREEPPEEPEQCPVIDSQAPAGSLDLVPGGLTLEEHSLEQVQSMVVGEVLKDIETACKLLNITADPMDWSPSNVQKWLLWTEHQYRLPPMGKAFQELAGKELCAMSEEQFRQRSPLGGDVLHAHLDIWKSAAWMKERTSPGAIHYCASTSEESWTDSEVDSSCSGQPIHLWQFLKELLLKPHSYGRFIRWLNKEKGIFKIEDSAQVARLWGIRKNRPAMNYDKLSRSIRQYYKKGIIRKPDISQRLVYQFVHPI
Particulars: protein: recombinant; tags: N-terminal GST; dsDNA, one strand shown. A digest of the protocol: as §1

In a further test the target is T10, ETV7 (Homo sapiens, UniProt Q9Y603 1-341).
T10 sequence: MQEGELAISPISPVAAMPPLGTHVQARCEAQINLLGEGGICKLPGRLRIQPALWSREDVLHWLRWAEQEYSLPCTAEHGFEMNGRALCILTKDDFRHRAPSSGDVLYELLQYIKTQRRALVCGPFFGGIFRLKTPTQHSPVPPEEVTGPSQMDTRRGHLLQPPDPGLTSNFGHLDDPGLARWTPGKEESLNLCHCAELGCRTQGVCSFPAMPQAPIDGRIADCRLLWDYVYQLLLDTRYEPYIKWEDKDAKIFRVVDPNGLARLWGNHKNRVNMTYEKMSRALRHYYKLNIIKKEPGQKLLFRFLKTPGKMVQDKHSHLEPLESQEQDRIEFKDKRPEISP
Particulars: protein: recombinant; tags: N-terminal GST; dsDNA, one strand shown. A digest of the protocol:
as §1

The target of the next test is T11, ELF5 (Homo sapiens, UniProt Q9UKW6-2 1-255).
T11 sequence: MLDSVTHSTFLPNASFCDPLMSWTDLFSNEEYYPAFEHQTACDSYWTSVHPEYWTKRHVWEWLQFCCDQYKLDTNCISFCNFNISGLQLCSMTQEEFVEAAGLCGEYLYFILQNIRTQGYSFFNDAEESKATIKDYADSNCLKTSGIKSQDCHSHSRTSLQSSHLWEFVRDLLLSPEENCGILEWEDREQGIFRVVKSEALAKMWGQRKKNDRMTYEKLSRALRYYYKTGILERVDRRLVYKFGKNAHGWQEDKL
Particulars: protein: recombinant; tags: N-terminal GST; dsDNA, one strand shown. A digest of the protocol:
as §1

A further test concerns the target T12, ETV3 (Homo sapiens, UniProt P41162-2 1-143).
T12 sequence: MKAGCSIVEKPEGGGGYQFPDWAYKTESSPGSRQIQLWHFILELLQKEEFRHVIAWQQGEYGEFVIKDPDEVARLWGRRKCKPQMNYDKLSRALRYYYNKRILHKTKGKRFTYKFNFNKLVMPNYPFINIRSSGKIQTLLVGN
Particulars: protein: recombinant; tags: N-terminal GST; dsDNA, one strand shown. A digest of the protocol: as §1

In another test the target is ETV6 (Homo sapiens, UniProt P41212 1-452). Particulars: protein: recombinant; tags: N-terminal GST; dsDNA, one strand shown. A digest of the protocol:
as §1

ETV6, sequence (P41212 whole entry): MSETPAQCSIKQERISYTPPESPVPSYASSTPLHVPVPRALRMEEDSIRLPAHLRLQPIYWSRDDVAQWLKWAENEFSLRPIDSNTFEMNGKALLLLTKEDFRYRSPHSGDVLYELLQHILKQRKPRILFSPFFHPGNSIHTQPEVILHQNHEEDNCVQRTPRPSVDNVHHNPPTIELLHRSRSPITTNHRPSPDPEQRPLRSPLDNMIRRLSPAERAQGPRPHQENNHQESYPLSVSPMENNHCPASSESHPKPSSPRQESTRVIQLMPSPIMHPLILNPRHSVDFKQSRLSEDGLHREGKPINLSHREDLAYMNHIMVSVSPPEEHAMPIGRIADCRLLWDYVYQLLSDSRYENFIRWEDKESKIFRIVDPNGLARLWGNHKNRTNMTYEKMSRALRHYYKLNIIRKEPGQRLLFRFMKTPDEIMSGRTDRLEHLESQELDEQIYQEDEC
ELF4, sequence (Q99607 whole entry): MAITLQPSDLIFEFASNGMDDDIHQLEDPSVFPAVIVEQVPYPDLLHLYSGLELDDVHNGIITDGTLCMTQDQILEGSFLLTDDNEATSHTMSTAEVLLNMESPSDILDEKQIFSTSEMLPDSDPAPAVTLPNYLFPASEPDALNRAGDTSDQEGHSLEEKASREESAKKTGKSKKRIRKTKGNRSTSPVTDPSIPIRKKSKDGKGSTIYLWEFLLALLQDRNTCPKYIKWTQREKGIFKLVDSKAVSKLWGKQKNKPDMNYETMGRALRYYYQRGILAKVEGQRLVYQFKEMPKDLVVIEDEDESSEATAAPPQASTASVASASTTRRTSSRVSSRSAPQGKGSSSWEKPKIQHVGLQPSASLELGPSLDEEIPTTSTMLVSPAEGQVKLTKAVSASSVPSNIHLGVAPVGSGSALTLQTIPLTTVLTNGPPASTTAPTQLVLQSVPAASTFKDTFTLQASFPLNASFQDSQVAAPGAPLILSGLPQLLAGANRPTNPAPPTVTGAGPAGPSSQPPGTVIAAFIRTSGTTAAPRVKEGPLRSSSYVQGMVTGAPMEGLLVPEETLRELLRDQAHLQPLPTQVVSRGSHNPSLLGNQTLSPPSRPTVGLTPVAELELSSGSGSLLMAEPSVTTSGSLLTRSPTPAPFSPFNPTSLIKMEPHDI
ETV1, sequence (P50549 whole entry): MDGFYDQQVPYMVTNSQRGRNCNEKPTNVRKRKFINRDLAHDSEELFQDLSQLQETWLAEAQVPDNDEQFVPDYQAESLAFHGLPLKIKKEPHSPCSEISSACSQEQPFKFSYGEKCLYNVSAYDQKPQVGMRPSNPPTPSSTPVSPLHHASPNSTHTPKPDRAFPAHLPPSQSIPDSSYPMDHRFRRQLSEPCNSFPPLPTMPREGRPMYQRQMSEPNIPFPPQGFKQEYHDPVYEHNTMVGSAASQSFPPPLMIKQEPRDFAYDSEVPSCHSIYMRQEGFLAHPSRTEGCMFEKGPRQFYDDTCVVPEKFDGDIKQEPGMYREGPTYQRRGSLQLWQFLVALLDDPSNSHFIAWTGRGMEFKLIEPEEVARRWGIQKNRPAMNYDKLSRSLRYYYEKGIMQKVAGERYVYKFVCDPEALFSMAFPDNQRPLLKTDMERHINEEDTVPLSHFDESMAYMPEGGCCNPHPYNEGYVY
HSF1, sequence (Q00613 whole entry): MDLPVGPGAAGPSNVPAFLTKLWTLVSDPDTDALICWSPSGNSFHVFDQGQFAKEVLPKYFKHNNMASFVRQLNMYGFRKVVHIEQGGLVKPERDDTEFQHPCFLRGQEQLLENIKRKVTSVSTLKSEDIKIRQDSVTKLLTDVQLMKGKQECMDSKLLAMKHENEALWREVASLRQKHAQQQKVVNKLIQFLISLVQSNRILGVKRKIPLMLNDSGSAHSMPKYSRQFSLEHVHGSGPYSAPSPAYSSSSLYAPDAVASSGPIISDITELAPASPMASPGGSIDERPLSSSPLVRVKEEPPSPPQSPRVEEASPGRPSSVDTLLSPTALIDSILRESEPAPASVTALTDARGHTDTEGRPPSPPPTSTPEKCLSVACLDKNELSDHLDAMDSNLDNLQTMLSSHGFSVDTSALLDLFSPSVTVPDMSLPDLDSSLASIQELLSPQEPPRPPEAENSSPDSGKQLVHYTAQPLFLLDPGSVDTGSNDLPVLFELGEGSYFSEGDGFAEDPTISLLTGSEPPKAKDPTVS
CRX, sequence (O43186 whole entry): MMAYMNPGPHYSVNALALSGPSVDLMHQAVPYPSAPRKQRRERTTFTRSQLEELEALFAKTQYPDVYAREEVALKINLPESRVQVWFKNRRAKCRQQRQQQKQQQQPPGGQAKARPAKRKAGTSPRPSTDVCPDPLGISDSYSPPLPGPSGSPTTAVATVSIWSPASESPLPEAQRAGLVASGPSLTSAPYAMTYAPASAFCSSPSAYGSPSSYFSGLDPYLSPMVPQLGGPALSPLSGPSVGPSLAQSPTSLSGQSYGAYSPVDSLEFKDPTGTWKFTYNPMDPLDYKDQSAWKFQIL
ETV5, sequence (P41161 whole entry): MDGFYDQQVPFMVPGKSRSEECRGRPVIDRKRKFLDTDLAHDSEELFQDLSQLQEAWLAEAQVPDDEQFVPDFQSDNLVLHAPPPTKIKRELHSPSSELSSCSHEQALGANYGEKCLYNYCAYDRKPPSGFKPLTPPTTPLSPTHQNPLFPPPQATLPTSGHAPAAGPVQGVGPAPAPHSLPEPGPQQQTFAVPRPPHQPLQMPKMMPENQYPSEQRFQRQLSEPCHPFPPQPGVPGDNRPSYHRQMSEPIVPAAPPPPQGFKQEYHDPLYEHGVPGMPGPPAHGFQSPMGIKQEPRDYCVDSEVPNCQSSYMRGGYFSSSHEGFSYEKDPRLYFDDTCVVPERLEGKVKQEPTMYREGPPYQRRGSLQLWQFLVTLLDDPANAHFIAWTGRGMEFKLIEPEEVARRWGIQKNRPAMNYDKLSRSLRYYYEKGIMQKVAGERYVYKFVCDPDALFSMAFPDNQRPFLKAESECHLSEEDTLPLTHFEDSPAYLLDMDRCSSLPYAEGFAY

Regarding TAAACT, the binding signal with FEV is 1.11 fold enrichment (6-mer frequency, TF over GST control); with ETV5, 1.23 fold enrichment (6-mer frequency, TF over GST control); with HSF1 it was 1.3 fold enrichment (6-mer frequency, TF over GST control); with SPIC, 1.12 fold enrichment (6-mer frequency, TF over GST control); in the test with ELF4 it was 1.23 fold enrichment (6-mer frequency, TF over GST control); with ELK4 it was 1.11 fold enrichment (6-mer frequency, TF over GST control). The binding signal is 1.27 fold enrichment (6-mer frequency, TF over GST control) with ETV2; 1.04 fold enrichment (6-mer frequency, TF over GST control) with ELF3; 1.72 fold enrichment (6-mer frequency, TF over GST control) with CRX; 1.2 fold enrichment (6-mer frequency, TF over GST control) with ETV1; 1.35 fold enrichment (6-mer frequency, TF over GST control) with ERF; 1.17 fold enrichment (6-mer frequency, TF over GST control) with ETV3L. Besides, the binding signal in the test with ETS2 is 1.18 fold enrichment (6-mer frequency, TF over GST control); with SPDEF it was 1.01 fold enrichment (6-mer frequency, TF over GST control); with ETV7, 1.04 fold enrichment (6-mer frequency, TF over GST control); in the test with ELF5 it was 1.16 fold enrichment (6-mer frequency, TF over GST control); in the test with ETV3, 1.15 fold enrichment (6-mer frequency, TF over GST control); in the test with ETV6 it was 1.13 fold enrichment (6-mer frequency, TF over GST control).

(Values after publication PMC7862700, “An all-to-all approach to the identification of sequence-specific readers for epigenetic DNA modifications on cytosine”.)
